# Laboratory results reported in PubChem BioAssay (EPA / NIEHS).
# Results filed as inconclusive are left out. Calls of active or inactive are those of the source. The calls were made as follows, unless noted: active = hit-call score of the fitted dose curve at least 0.9, where 1 is the maximum; inactive = score below 0.9.
# Experiments:
# [1] = biological target: Retinoic acid receptor RXR-alpha (Homo sapiens) (UniProt P19793); assay: ATG_RXRa_TRANS: Attagene TRANS-FACTORIAL HepG2 Assay for human Retinoid X Receptor alpha (RXRa) (AID 2283012; active = hit-call score of the fitted dose curve at least 0.9, where 1 is the maximum)
# Chain of Retinoic acid receptor RXR-alpha (Homo sapiens) (P19793 whole entry, looked up, the tested form may be a part): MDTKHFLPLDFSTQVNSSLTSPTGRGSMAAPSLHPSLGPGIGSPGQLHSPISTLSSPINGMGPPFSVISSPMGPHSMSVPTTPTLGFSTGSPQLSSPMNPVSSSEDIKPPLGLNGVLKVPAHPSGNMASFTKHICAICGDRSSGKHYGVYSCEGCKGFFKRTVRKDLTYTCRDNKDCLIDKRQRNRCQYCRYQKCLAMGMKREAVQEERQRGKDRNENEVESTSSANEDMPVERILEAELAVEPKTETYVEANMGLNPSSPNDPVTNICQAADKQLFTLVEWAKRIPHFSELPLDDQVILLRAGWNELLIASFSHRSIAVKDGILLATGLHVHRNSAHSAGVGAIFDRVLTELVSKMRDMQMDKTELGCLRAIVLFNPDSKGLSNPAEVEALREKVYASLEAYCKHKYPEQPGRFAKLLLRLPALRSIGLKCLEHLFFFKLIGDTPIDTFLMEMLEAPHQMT
# Outline: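 Transient transfection of human HepG2 with multiple GAL4-UAS reporter constructs; 24 h compound exposure; total RNA isolated, reverse-transcribed, PCR-amplified, 6-FAM labelled, HpaI-cut, resolved by capillary electrophoresis. Positive-direction fit versus DMSO.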
# [2] = biological target: human Retinoid X Receptor beta (RXRb), RXRB (gene 6257) (UniProt P28702); assay: ATG_RXRb_TRANS: Attagene TRANS-FACTORIAL HepG2 Assay for human Retinoid X Receptor beta (RXRb) (AID 2283013; active = hit-call score of the fitted dose curve at least 0.9, where 1 is the maximum)
# Chain of human Retinoid X Receptor beta (RXRb), RXRB (gene 6257) (P28702 whole entry, looked up, the tested form may be a part): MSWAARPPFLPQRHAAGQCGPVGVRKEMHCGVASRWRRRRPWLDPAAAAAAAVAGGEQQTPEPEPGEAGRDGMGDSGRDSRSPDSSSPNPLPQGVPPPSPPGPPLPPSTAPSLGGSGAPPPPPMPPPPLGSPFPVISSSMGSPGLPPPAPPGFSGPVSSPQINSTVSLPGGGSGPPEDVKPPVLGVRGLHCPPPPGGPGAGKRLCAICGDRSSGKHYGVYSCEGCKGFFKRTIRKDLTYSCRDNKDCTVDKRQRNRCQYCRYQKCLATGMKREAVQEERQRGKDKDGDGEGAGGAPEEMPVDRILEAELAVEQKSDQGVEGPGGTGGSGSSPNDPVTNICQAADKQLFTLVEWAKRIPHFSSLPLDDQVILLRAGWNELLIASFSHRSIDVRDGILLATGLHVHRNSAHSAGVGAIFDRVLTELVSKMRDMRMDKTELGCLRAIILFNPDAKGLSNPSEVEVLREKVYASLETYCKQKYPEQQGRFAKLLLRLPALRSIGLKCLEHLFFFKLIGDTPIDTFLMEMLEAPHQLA
# Outline: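 Transfect HepG2 with GAL4-UAS multi-reporter constructs (chimeric NR-Gal4, TRANS format); dose compound 24 h; isolate RNA, RT-PCR, FAM primer extension, HpaI digest; quantify by capillary electrophoresis; positive direction vs DMSO.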
# [3] = read-out: E-selectin (Homo sapiens) (UniProt P16581); assay: BSK_3C_Eselectin: BioMAP Diversity Plus: 3C Assay for Eselectin Biomarker Activity (AID 2283015); details: primary human endothelial cells (HUVEC); actives raise or lower the signal;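 as to outcome: cell surface E-selectin protein quantified by ELISA 24 h after dosing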
# Outline: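 E-selectin ELISA readout, fitted bidirectionally relative to DMSO, taken 24 h post-dosing in HUVEC cultures of the 3C system. Overt cytotoxicity tracked with sulforhodamine B staining of parallel wells.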
# [4] = read-out: Interleukin-1 alpha (IL1a), IL1A (gene 3552); assay: BSK_BE3C_IL1a: BioMAP Diversity Plus: BE3C Assay for Interleukin-1 alpha (IL1a) Biomarker Activity (AID 2283016); details: primary human bronchial epithelial cells; actives raise or lower the signal
# Outline: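 BE3C primary human bronchial epithelium; cpd 24 h; IL-1a by ELISA; bidirectional fit vs DMSO; parallel SRB (0.1% SRB, 10% TCA fix, 560 nm) for cytotoxicity.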
# [5] = read-out: Monocyte Chemoattractant Protein-1 (MCP1), CCL2 (gene 6347); assay: BSK_3C_MCP1: BioMAP Diversity Plus: 3C Assay for Monocyte Chemoattractant Protein-1 (MCP1) Biomarker Activity (AID 2283017); details: primary human endothelial cells (HUVEC); actives raise or lower the signal
# Outline: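 MCP-1 was measured by ELISA 24 h after dosing in primary HUVEC 3C cultures and fitted in both directions relative to DMSO; cytotoxicity was checked by SRB total-protein staining in parallel wells.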
# [6] = read-out: Monocyte Chemoattractant Protein-1 (MCP1), CCL2 (gene 6347); assay: BSK_4H_MCP1: BioMAP Diversity Plus: 4H Assay for Monocyte Chemoattractant Protein-1 (MCP1) Biomarker Activity (AID 2283018); details: primary human endothelial cells (HUVEC); actives raise or lower the signal
# Outline: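 ELISA read-out of MCP-1 from human vascular endothelial primary cells taken at 24 hours after compound exposure. Activity was fitted in both directions relative to DMSO, which served as negative control.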
# [7] = read-out: Human Leukocyte Antigen - DR isotype (HLADR), HLA-DRA (gene 3122); assay: BSK_3C_HLADR: BioMAP Diversity Plus: 3C Assay for Human Leukocyte Antigen - DR isotype (HLADR) Biomarker Activity (AID 2283019); details: primary human endothelial cells (HUVEC); actives raise or lower the signal;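 as to outcome: ELISA of cell-surface HLA-DR on HUVEC 24 h after dosing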
# Outline: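 Bidirectional fitting against DMSO was applied to the HLA-DR ELISA signal from human umbilical vein endothelial cells, 24 h post-dose. Cytotoxicity came from parallel SRB total-protein staining; 3C proliferation was counted by SRB at 48 h.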
# [8] = read-out: Interleukin-8 (IL8), CXCL8 (gene 3576); assay: BSK_3C_IL8: BioMAP Diversity Plus: 3C Assay for Interleukin-8 (IL8) Biomarker Activity (AID 2283020); details: primary human endothelial cells (HUVEC); actives raise or lower the signal
# Outline: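 ELISA read-out of IL-8 from human umbilical vein endothelium, measured 24 h after chemical dosing. Activity is expressed relative to DMSO negative control, with both increases and decreases fitted.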
# [9] = read-out: Monokine induced gamma interferon (MIG), CXCL9 (gene 4283); assay: BSK_3C_MIG: BioMAP Diversity Plus: 3C Assay for Monokine induced gamma interferon (MIG) Biomarker Activity (AID 2283021); details: primary human endothelial cells (HUVEC); actives raise or lower the signal
# Outline: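 Read-out is ELISA detection of MIG on human umbilical vein endothelial cells, taken 24 h after dosing. Gain or loss of signal was scored relative to DMSO controls using bidirectional curve fitting.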
# [10] = biological target: human Vitamin D Receptor (VDR), VDR (gene 7421) (UniProt P11473); assay: ATG_VDR_TRANS: Attagene TRANS-FACTORIAL HepG2 Assay for human Vitamin D Receptor (VDR) (AID 2283022; active = hit-call score of the fitted dose curve at least 0.9, where 1 is the maximum)
# Chain of human Vitamin D Receptor (VDR), VDR (gene 7421) (P11473 whole entry, looked up, the tested form may be a part): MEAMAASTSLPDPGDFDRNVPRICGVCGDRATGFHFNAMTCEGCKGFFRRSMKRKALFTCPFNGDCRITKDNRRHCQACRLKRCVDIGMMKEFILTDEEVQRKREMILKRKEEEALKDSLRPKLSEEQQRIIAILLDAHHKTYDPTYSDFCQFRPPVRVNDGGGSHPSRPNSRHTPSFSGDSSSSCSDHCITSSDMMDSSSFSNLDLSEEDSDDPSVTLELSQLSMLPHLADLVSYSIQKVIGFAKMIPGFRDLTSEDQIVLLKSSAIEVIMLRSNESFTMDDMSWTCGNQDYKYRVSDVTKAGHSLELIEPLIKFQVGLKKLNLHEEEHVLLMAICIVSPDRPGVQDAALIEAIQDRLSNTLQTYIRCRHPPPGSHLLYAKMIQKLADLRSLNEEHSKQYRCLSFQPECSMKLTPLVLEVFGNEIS
# Outline: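 Transactivation by an exogenous VDR-Gal4 chimera in transiently transfected HepG2 cells was measured as reporter transcript level 24 hours after chemical treatment. RT-PCR products were analysed by capillary electrophoresis and fitted in the positive direction relative to DMSO.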
# [11] = BSK_3C_SRB: Viability Assessment in the BioMAP Diversity Plus: 3C Assay (AID 2283023); details: primary human endothelial cells (HUVEC);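 also: fitted both ways against DMSO so a hit may be signal rise or drop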
# Outline: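 Cytotoxicity readout in parallel HUVEC 3C cultures: after 24 h compound exposure, cells fixed with 10% TCA, stained with 0.1% SRB and read at 560 nm. Gain or loss relative to DMSO fitted.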
# [12] = read-out: Matrix Metallopeptidase 1 (MMP1), MMP1 (gene 4312); assay: BSK_BE3C_MMP1: BioMAP Diversity Plus: BE3C Assay for Matrix Metallopeptidase 1 (MMP1) Biomarker Activity (AID 2283024); details: primary human bronchial epithelial cells; actives raise or lower the signal
# Outline: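 Human bronchial epithelial cells (BE3C system) exposed to compound for 24 h; MMP1 then quantified by ELISA. Activity was fitted in both directions relative to DMSO.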
# [13] = read-out: Pselectin, SELP (gene 6403); assay: BSK_4H_Pselectin: BioMAP Diversity Plus: 4H Assay for Pselectin Biomarker Activity (AID 2283026); details: primary human endothelial cells (HUVEC); actives raise or lower the signal
# Outline: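 ELISA read-out of P-selectin on human umbilical vein endothelium after 24 h of dosing. Values derive from bidirectional fitting relative to DMSO. Parallel SRB protein staining flagged overt cytotoxicity.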
# [14] = BSK_BE3C_SRB: Viability Assessment in the BioMAP Diversity Plus: BE3C Assay (AID 2283028); details: primary human bronchial epithelial cells
# Outline: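 Cytotoxicity read-out: SRB (0.1%) staining of TCA-fixed (10%) human lung bronchial epithelial cells, absorbance 560 nm, 24 h post-dosing. Curves fitted both directions relative to DMSO.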
# [15] = read-out: Thrombomodulin, THBD (gene 7056); assay: BSK_3C_Thrombomodulin: BioMAP Diversity Plus: 3C Assay for Thrombomodulin Biomarker Activity (AID 2283029); details: primary human endothelial cells (HUVEC); actives raise or lower the signal
# Outline: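 Read-out is ELISA of thrombomodulin on human umbilical vein endothelium 24 h after chemical dosing. Gain or loss of signal is scored relative to DMSO. Overt cytotoxicity is checked in parallel cultures by sulforhodamine B staining.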
# [16] = read-out: Urokinase-type plasminogen activator receptor (uPAR), PLAUR (gene 5329); assay: BSK_4H_uPAR: BioMAP Diversity Plus: 4H Assay for Urokinase-type plasminogen activator receptor (uPAR) Biomarker Activity (AID 2283030); details: primary human endothelial cells (HUVEC); actives raise or lower the signal
# Outline: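 uPAR level read by ELISA on HUVEC cultures (BioMAP 4H) 24 h post-dosing, analyzed for gain or loss relative to DMSO. Parallel SRB staining assessed overt cytotoxicity.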
# [17] = biological target: human Thyroid Receptor alpha (THRa1), THRA (gene 7067) (UniProt P10827); assay: ATG_THRa1_TRANS: Attagene TRANS-FACTORIAL HepG2 Assay for human Thyroid Receptor alpha (THRa1) (AID 2283014; active = hit-call score of the fitted dose curve at least 0.9, where 1 is the maximum)
# Chain of human Thyroid Receptor alpha (THRa1), THRA (gene 7067) (P10827 whole entry, looked up, the tested form may be a part): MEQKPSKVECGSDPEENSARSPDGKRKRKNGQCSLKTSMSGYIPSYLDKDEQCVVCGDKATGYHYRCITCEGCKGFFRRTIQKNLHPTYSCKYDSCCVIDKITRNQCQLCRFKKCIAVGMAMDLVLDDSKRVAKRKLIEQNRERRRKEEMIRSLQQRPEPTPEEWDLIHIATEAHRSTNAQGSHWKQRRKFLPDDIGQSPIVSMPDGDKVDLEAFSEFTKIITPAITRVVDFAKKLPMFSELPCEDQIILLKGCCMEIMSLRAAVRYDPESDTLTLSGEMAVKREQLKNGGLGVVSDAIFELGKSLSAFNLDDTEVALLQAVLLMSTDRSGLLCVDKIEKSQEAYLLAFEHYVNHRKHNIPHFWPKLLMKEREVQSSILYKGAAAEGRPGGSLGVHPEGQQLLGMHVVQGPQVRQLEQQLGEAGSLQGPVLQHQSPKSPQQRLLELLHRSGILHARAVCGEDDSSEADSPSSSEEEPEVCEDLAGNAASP
# Outline: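 Transcripts from GAL4-UAS-driven reporters, measured after 24 h compound exposure by RT-PCR plus capillary electrophoresis of 6-FAM-labeled fragments, were fitted for gain of signal relative to DMSO. Cells: transiently transfected HepG2 expressing NR-Gal4 chimeras.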
# Chain of E-selectin (Homo sapiens) (P16581 whole entry, looked up): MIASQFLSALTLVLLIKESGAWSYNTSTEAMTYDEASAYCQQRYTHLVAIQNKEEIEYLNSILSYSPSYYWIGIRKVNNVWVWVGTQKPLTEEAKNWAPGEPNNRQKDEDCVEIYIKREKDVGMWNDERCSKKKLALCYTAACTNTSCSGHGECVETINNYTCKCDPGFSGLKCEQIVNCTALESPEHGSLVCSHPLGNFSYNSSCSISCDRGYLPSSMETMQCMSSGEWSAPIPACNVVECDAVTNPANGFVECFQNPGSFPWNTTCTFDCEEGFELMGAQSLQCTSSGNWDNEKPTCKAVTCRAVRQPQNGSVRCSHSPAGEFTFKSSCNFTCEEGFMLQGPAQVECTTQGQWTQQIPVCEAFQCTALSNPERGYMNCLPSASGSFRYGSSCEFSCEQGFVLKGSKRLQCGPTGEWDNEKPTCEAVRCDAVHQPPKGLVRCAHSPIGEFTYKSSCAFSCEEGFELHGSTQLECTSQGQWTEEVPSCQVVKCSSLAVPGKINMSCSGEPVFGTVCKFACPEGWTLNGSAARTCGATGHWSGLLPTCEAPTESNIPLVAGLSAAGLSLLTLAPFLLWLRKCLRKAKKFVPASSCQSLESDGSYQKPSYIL
smiles,measurement,setting,value
CC(C)(C)c1cccc(O)c1,outcome,[1],inactive
same,AC50,[2],66.4 µM (active)
same,outcome,[3],inactive
same,outcome,[4],inactive
same,outcome,[5],inactive
same,outcome,[6],inactive
same,outcome,[7],inactive
same,outcome,[8],inactive
same,outcome,[9],inactive
same,outcome,[10],inactive
same,outcome,[11],inactive
same,outcome,[12],inactive
same,outcome,[13],inactive
same,outcome,[14],inactive
same,outcome,[15],inactive
same,outcome,[16],inactive
CC(=O)OCC=C(C)CCC=C(C)CCC=C(C)C,outcome,[1],inactive
same,AC50,[2],9.14 µM (active)
same,outcome,[17],inactive
same,outcome,[3],inactive
same,outcome,[4],inactive
same,outcome,[5],inactive
same,AC50,[6],3.97 µM (active)
same,outcome,[7],inactive
same,outcome,[8],inactive
same,outcome,[9],inactive
same,outcome,[10],inactive
same,outcome,[11],inactive
same,outcome,[13],inactive
same,outcome,[14],inactive
same,outcome,[15],inactive
same,outcome,[16],inactive
CCCCCCCCOC(C)=O,outcome,[1],inactive
same,outcome,[2],inactive
same,outcome,[17],inactive
same,outcome,[10],inactive
CCCCC(CC)COCCO (configuration not stated),outcome,[1],inactive
same,AC50,[2],100 µM (active)
same,outcome,[17],inactive
same,outcome,[10],inactive
CC1(C)[C@H](C=C(Cl)Cl)[C@H]1C(=O)OCc1cccc(Oc2ccccc2)c1,outcome,[1],inactive
same,outcome,[2],inactive
same,outcome,[17],inactive
same,outcome,[3],inactive
same,outcome,[4],inactive
same,outcome,[5],inactive
same,outcome,[6],inactive
same,outcome,[7],inactive
same,outcome,[8],inactive
same,outcome,[10],inactive
same,outcome,[11],inactive
same,outcome,[13],inactive
same,outcome,[14],inactive
same,outcome,[15],inactive
same,outcome,[16],inactive
c1ccc(Sc2ccccc2)cc1,outcome,[1],inactive
same,AC50,[2],100 µM (active)
same,outcome,[17],inactive
same,AC50,[3],29.9 µM (active)
same,AC50,[4],33.2 µM (active)
same,AC50,[5],29.1 µM (active)
same,AC50,[6],20 µM (active)
same,AC50,[7],30.3 µM (active)
same,AC50,[8],20 µM (active)
same,outcome,[9],inactive
same,AC50,[11],32.3 µM (active)
same,AC50,[13],29.6 µM (active)
same,outcome,[14],inactive
same,AC50,[15],20 µM (active)
same,AC50,[16],32.7 µM (active)
O=C(O)c1cccc(Cl)n1,outcome,[1],inactive
same,outcome,[2],inactive
same,outcome,[17],inactive
same,outcome,[10],inactive
CCCCCCCOC(C)=O,outcome,[1],inactive
same,outcome,[2],inactive
same,outcome,[17],inactive
same,outcome,[10],inactive
C=CCOC(=O)/C=C\C(=O)OCC=C,outcome,[1],inactive
same,outcome,[2],inactive
same,outcome,[17],inactive
same,outcome,[10],inactive
CC1=CCC(=C(C)C)CC1,outcome,[1],inactive
same,outcome,[2],inactive
CCCCCc1cccc(=O)o1,outcome,[1],inactive
same,outcome,[2],inactive
same,outcome,[17],inactive
